# Reference: PubChem BioAssay
# Experiment: TOR pathway CIT2 reporter hit retest – S. cerevisiae, GFP fusion, cherry picks, mother/daughter gates, confirmation (AID 2274)
# Conditions: S. cerevisiae CIT2-GFP strain, flow cytometry, 3 h; measured here: mother cell gate; at 10 µM; stronger effect = higher value
row,SMILES,"GFP response, % of DMSO [%]"
1,CCN(C(=O)c1ccccc1Cl)c1ccccc1,100
2,CCN(CC)CCNC(=O)Cn1c(-c2ccccn2)nc2ccccc21,97.7
3,Nc1cc(N)nc(SCC(=O)N2CCc3ccccc32)n1,101
4,N#C/C(=C\c1ccc(N2CCOCC2)o1)c1ccccc1,103
5,CS(=O)(=O)N1CCc2cc(C(=O)Nc3ccc(COCC(F)(F)F)cc3)ccc21,111
6,CCc1noc(C)c1C(=O)Nc1nc(-c2ccc(Cl)cc2Cl)cs1,93.8
7,O=C(O)c1ccc2c3c(ncnc13)-c1ccccc1C2=O,117
8,Cc1ccc(NC(=O)c2ccccc2)cc1,93.4
9,Cc1ccc(C)c(-c2nnc(NC(=O)c3ccc([N+](=O)[O-])o3)o2)c1,87
10,COc1ccc(N2C(=O)C(Cl)=C(Oc3cccc(OC)c3)C2=O)cc1,80.8
11,Cc1cc(C)c(S(=O)(=O)ON2C(=O)c3ccccc3C2=O)cc1C,71.1
12,O=C(COC(=O)/C=C/c1cccs1)Nc1nc(-c2ccccc2)cs1,98.5
13,CCOc1ccccc1/C=C/C(=O)c1ccc(Cl)cc1,102
14,O=C(NC(=S)NNC(=O)c1cnccn1)c1ccc(F)cc1,92.3
15,Cc1ccc(Nc2c(-c3ccccn3)nc3ccc(C)cn23)cc1,93.3
16,O=c1/c(=C/c2cccc3ccccc23)sc2ncnn12,100
17,Cc1c(NC(=O)/C(C#N)=C/c2c(N3CCCCC3)nc3ccccn3c2=O)c(=O)n(-c2ccccc2)n1C,101
18,CS(=O)(=O)N1N=C(c2ccco2)CC1c1ccc(Br)cc1 (stereo not given),101
19,O=C(Oc1ccnc2cc(Cl)ccc12)N1CCCCCC1,89.1
20,Cc1c([N+](=O)[O-])cnc(Sc2ccccc2)c1[N+](=O)[O-],99.7

row,SMILES,"GFP response, % of DMSO [%]"
1,Cc1cc(C(=O)Nc2nc(-c3ccccn3)cs2)ccc1[N+](=O)[O-],99.3
2,COc1cc(/C=C/C(=O)c2c(O)cc(C)oc2=O)cc(OC)c1O,94.4
3,COc1ccc2ccccc2c1/C=N/Nc1cccc(C(=O)O)c1,102
4,CCn1c(=O)c(C(=O)NC(C)C)c(O)c2ccccc21,103
5,CCOc1cc(N2CCOCC2)c(OCC)cc1NC(=O)C(NC(=O)c1ccco1)C(C)C (stereo not given),108
6,CNC(=O)/C(C#N)=C/c1c(N(Cc2ccccc2)Cc2ccccc2)nc2c(C)cccn2c1=O,104
7,O=C(COc1ccccc1)N1CCN(c2ncnc3c2cnn3-c2ccccc2)CC1,98.2
8,O=S(=O)(c1ccc(Oc2ccccc2)cc1)N1CCOCC1,94.4
9,O=S(=O)(/N=C(/Nc1ccc(F)cc1F)c1ccc(Cl)cc1)c1ccccc1,95.6
10,CC(=O)Nc1cccc(Oc2ccc(-c3noc(C)n3)cc2)c1,96.8
11,C/C(=N/NC(=O)c1ccc(C(C)(C)C)cc1)c1ccccn1,98.2
12,O=C(Sc1cccc2cccnc12)c1ccccc1Br,112
13,CCOc1cc(-c2nc3cc(C)ccn3c2NCC2CCCO2)ccc1O (stereo not given),104
14,Oc1ccccc1/C=N/c1c(-c2ccco2)nc2ccccn12,102
15,Cc1ccc(C2=NN(S(C)(=O)=O)C(c3ccc4c(c3)OCO4)C2)cc1 (stereo not given),119
16,COc1ccccc1NC(=O)Cn1nnc(-c2ccccc2NC(=O)c2ccco2)n1,99.8
17,Cc1ccc(C(=O)N/C(=C/c2ccco2)C(=O)N2CCOCC2)cc1,95.6
18,COc1ccc(-c2cc3cc(C(=O)O)ccn3c2C(=O)c2ccccc2)cc1,99.7
19,COc1ccccc1C(=O)NNC(=S)NC(=O)c1cccs1,108
20,CC(=O)Oc1c(C)cc(Cl)cc1C(=O)Nc1ccc([N+](=O)[O-])cc1Cl,89.8
